Results reported in the supplement of paper PMC8728848.
The sample as a whole holds a higher share of the strongest signals than the screen did.

What was measured:
Experiment in all cases: glycan array binding signal (z-score within array); higher = stronger binding
Details in all cases: glycan notation: IUPAC condensed, linker removed
[1] = molecular target: Gal3S(b1-3)GalNAc
How it was run: (§1)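 Negative Z-scores can be read as non-binding. The Z-score is calculated within each array and then averaged across arrays of one protein sequence at different concentrations or buffers and across linkers. Arrays, 3228 in all, were curated from the Consortium for Functional Glycomics database and kept only where the protein sequence was available.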

[2] = molecular target: Gal3S(b1-4)GlcNAc6S
How it was run: as §1

[3] = molecular target: Gal6S(b1-4)Glc
How it was run: as §1

[4] = molecular target: GalNAc(a1-3)GalNAc(b1-3)Gal(a1-4)Gal(b1-4)GlcNAc
How it was run: as §1

[5] = molecular target: GlcA3S(b1-3)Gal(b1-4)GlcNAc(b1-2)Man
How it was run: as §1

[6] = molecular target: GlcA3S(b1-3)Gal(b1-4)GlcNAc(b1-3)Gal(b1-4)Glc
How it was run: as §1

[7] = molecular target: GlcNAc(a1-4)Gal(b1-4)GalNAc
How it was run: as §1

[8] = molecular target: GlcNAc(b1-2)Man(a1-3)[GlcNAc(b1-4)][GlcNAc(b1-2)Man(a1-6)]Man(b1-4)GlcNAc(b1-4)GlcNAc
How it was run: as §1

[9] = molecular target: GlcNAc(b1-2)Man(a1-3)[GlcNAc(b1-4)][GlcNAc(b1-2)Man(a1-6)]Man(b1-4)GlcNAc(b1-4)[Fuc(a1-6)]GlcNAc
How it was run: as §1

[10] = molecular target: GlcNAc(b1-2)[GlcNAc(b1-4)]Man(a1-3)[GlcNAc(b1-4)][GlcNAc(b1-2)Man(a1-6)]Man(b1-4)GlcNAc(b1-4)GlcNAc
How it was run: as §1

[11] = molecular target: GlcNAc(b1-3)Gal(b1-4)GlcNAc(b1-6)[Gal(b1-3)]GalNAc
How it was run: as §1

[12] = molecular target: Man(a1-3)[Man(a1-6)]Man(a1-6)[Man(a1-3)]Man(b1-4)GlcNAc(b1-4)GlcNAc
How it was run: as §1

[13] = molecular target: Neu5Ac(a2-3)Gal
How it was run: as §1

[14] = molecular target: Neu5Ac(a2-3)Gal(b1-3)GalNAc(b1-3)Gal(a1-4)Gal(b1-4)Glc
How it was run: as §1

[15] = molecular target: Neu5Ac(a2-3)Gal(b1-4)GlcNAc(b1-2)Man(a1-3)[GlcNAc(b1-2)Man(b1-4)GlcNAc(b1-2)Man(a1-6)]Man(b1-4)GlcNAc(b1-4)GlcNAc
How it was run: as §1

[16] = molecular target: Neu5Ac(a2-3)Gal(b1-4)GlcNAc(b1-2)Man(a1-3)[Neu5Ac(a2-3)Gal(b1-4)GlcNAc(b1-2)Man(a1-6)]Man(b1-4)GlcNAc(b1-4)[Fuc(a1-6)]GlcNAc
How it was run: as §1

[17] = molecular target: Neu5Ac(a2-3)Gal(b1-4)GlcNAc(b1-2)[Neu5Ac(a2-3)Gal(b1-4)GlcNAc(b1-4)]Man(a1-3)[GlcNAc(b1-4)][Neu5Ac(a2-3)Gal(b1-4)GlcNAc(b1-2)[Neu5Ac(a2-3)Gal(b1-4)GlcNAc(b1-6)]Man(a1-6)]Man(b1-4)GlcNAc(b1-4)GlcNAc
How it was run: as §1

[18] = molecular target: Neu5Ac(a2-3)Gal(b1-4)GlcNAc(b1-2)[Neu5Ac(a2-3)Gal(b1-4)GlcNAc(b1-4)]Man(a1-3)[GlcNAc(b1-4)][Neu5Ac(a2-3)Gal(b1-4)GlcNAc(b1-4)Man(a1-6)]Man(b1-4)GlcNAc(b1-4)GlcNAc
How it was run: as §1

[19] = molecular target: Neu5Ac(a2-3)Gal(b1-4)GlcNAc(b1-3)Gal(b1-4)GlcNAc(b1-3)Gal(b1-4)GlcNAc(b1-2)Man(a1-3)[Neu5Ac(a2-3)Gal(b1-4)GlcNAc(b1-3)Gal(b1-4)GlcNAc(b1-3)Gal(b1-4)GlcNAc(b1-2)Man(a1-6)]GalNAc
How it was run: as §1

[20] = molecular target: Neu5Ac(a2-3)Gal(b1-4)GlcNAc(b1-3)Gal(b1-4)GlcNAc(b1-3)GalNAc
How it was run: as §1

[21] = molecular target: Neu5Ac(a2-6)Gal(b1-4)GlcNAc(b1-2)Man(a1-3)[Neu5Ac(a2-6)Gal(b1-4)GlcNAc(b1-2)Man(a1-6)]Man(b1-4)GlcNAc(b1-4)GlcNAc
How it was run: as §1

[22] = molecular target: Neu5Ac(a2-6)Gal(b1-4)GlcNAc(b1-2)Man(a1-3)[Neu5Ac(a2-6)Gal(b1-4)GlcNAc(b1-2)Man(a1-6)]Man(b1-4)GlcNAc(b1-4)[Fuc(a1-6)]GlcNAc
How it was run: as §1

[23] = molecular target: Neu5Ac(a2-6)Gal(b1-4)GlcNAc(b1-2)Man(a1-6)[Man(a1-3)]Man(b1-4)GlcNAc(b1-4)GlcNAc
How it was run: as §1

[24] = molecular target: Neu5Ac(a2-6)Gal(b1-4)GlcNAc(b1-3)Gal(b1-4)GlcNAc(b1-3)[Neu5Ac(a2-6)Gal(b1-4)GlcNAc(b1-3)Gal(b1-4)GlcNAc(b1-6)]GalNAc
How it was run: as §1

[25] = molecular target: Neu5Ac(a2-6)GalNAc
How it was run: as §1

[26] = molecular target: Neu5Ac(a2-8)Neu5Ac
How it was run: as §1

[27] = molecular target: Neu5Ac(a2-8)Neu5Ac(a2-3)Gal(b1-3)GalNAc(b1-4)[Neu5Ac(a2-8)Neu5Ac(a2-3)]Gal(b1-4)Glc
How it was run: as §1

[28] = molecular target: Neu5Ac(a2-8)Neu5Ac(a2-8)Neu5Ac(a2-8)Neu5Ac(a2-3)[GalNAc(b1-4)]Gal(b1-4)Glc
How it was run: as §1

[29] = molecular target: Neu5Ac9Ac(a2-3)Gal(b1-3)GlcNAc
How it was run: as §1

[30] = molecular target: Neu5Gc(a2-8)Neu5Gc(a2-3)Gal(b1-4)GlcNAc(b1-3)Gal(b1-4)GlcNAc
How it was run: as §1

B1: AAL (Agrocybe aegerita), Q6WY08 (protein)
chain: MQGVNIYNISAGTSVDLAAPVTTGDIVTFFSSALNLNAGAGNPNNTTLNLFAENGAYLLHIAFRLQENVIIFNSRQPDGPWLVEQRVSDVANQFAGIDGKAMVTVFDHGDKYQVVINEKTVIQYTKQISGLTLSLSYNATEETSIFSTVVEAVTYTGLALEHHHHHH
glycan array binding signal (z-score) [1]: 9.4 | glycan array binding signal (z-score) [2]: 3.66 | glycan array binding signal (z-score) [3]: -0.141 | glycan array binding signal (z-score) [4]: -0.137 | glycan array binding signal (z-score) [5]: 6.26 | glycan array binding signal (z-score) [6]: 10.9 | glycan array binding signal (z-score) [7]: -0.152 | glycan array binding signal (z-score) [8]: -0.151 | glycan array binding signal (z-score) [9]: -0.151 | glycan array binding signal (z-score) [10]: -0.14 | glycan array binding signal (z-score) [11]: -0.134 | glycan array binding signal (z-score) [12]: -0.118 | glycan array binding signal (z-score) [13]: -0.138 | glycan array binding signal (z-score) [14]: 1.72 | glycan array binding signal (z-score) [15]: 5.88 | glycan array binding signal (z-score) [16]: 3.85 | glycan array binding signal (z-score) [17]: 2.98 | glycan array binding signal (z-score) [18]: 5.72 | glycan array binding signal (z-score) [19]: -0.107 | glycan array binding signal (z-score) [20]: -0.106 | glycan array binding signal (z-score) [21]: -0.134 | glycan array binding signal (z-score) [22]: -0.131 | glycan array binding signal (z-score) [23]: -0.148 | glycan array binding signal (z-score) [24]: -0.138 | glycan array binding signal (z-score) [25]: -0.164 | glycan array binding signal (z-score) [26]: -0.146 | glycan array binding signal (z-score) [27]: -0.138 | glycan array binding signal (z-score) [28]: -0.132 | glycan array binding signal (z-score) [29]: -0.156 | glycan array binding signal (z-score) [30]: 2.45
